Bioassay records (PubChem)
Only some compounds are listed: those with a hit (about 5.3% of all), similar ones and a draw of the others.
Vaccinia Venus: vaccinia inhibition (Venus reporter); Vaccinia virus Venus reporter expression, fluorescence; Potency, µM (series often up to 36.5 µM), without a hit: top-dose activity change, negative = inhibition, usual class: inhibitors; 330,000 tested, 0.46% active; AID 720580; calls by dose curve; tested in A549 cells; further: nearly all actives have a fitted effect of over 30% in size
FMDV inh: antivirals against foot and mouth disease virus; FMDV antiviral cell-based qHTS; Potency, µM (doses to about 57.9 µM), for inactives: top-dose activity change, negative = inhibition, actives largely listed as inhibitors; 410,000 tested, 1.2% active; AID 1159524; calls by dose curve; tested in HEK293T cells; further: read-out not given here; nearly all actives have a fitted effect of over 45% in size
Lassa entry inh: inhibitors of Lassa virus binding or cell entry | Lassa virus pseudotype entry inhibition, cell reporter | Potency, µM (top dose mostly 37.9 µM), inactives show at the top dose activity change, negative = inhibition, usual class: inhibitors | 300,000 tested, 1.2% active; calls by dose curve; tested in HEK293 cells; further: nearly all actives have a fitted effect of over 50% in size
HCV inhibitor: inhibitors of hepatitis C virus infection | 340,000 tested, 3.4% active | Potency, µM (highest dose often 41.8 µM), inactives show top-dose activity change, negative = inhibition, actives largely listed as inhibitors | Huh7.5.1 HCVcc-Cre infection, luciferase reporter, 44 h; active means well fitted inhibition curve with a large enough effect; inconclusive means small, poorly fitted or top-dose-only effect, or another doubt; inactive means no such curve, though single readings can be large or run the other way
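Compounds are dispensed onto cells plated 4 h earlier at 1,000 per well, with HCVcc-Cre virus (about 0.5 moi) added next. Following 44 h of culture, luminescent signal is measured for 15 sec after 15 min with substrate at room temperature.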
Vaccinia mCherry: vaccinia inhibition (mCherry reporter) | Vaccinia virus mCherry reporter infection, fluorescence | Potency, µM (doses to about 36.5 µM), without a hit: top-dose activity change, negative = inhibition, usual class: inhibitors | 310,000 tested, 0.63% active; calls by dose curve; tested in A549 cells; further: nearly all actives have a fitted effect of over 35% in size
Marburg entry inh: inhibitors of Marburg virus binding or cell entry | Marburg virus pseudotyped entry inhibition, cell reporter | Potency, µM (titrated, usually from 37.8 µM), for inactives: at the top dose activity change, negative = inhibition, hits mostly inhibitors | 300,000 tested, 1.8% active; calls by dose curve; tested in HEK293 cells
* hit, by the source's call; ! = not confirmed by another sample; [ ] = remark or other dose. On the % scale 0 is the no-effect control and ±100 the full control effect; potency means the concentration at half of the fitted maximal effect.

`CCOC(=O)N1CCN(C(=O)C2CCCN(Cc3nc(-c4ccc(Cl)cc4)oc3C)C2)CC1` (configuration not stated) gave Vaccinia Venus inconclusive, FMDV inh inconclusive, HCV inhibitor 1.4µM* and Vaccinia mCherry inconclusive.
`COc1ccc(NC(=O)CN2CCCC2)cc1` gave Vaccinia Venus -13%, FMDV inh 15%, Lassa entry inh inconclusive, HCV inhibitor 3%, Vaccinia mCherry -12% and Marburg entry inh 1%.
`Cc1cc(C)n(-c2ccc(C(=O)Nc3ccc4c(c3)OCO4)cc2)n1` gave Vaccinia Venus -25%, FMDV inh -15%, Lassa entry inh inconclusive, HCV inhibitor inconclusive and Marburg entry inh 7%.
For O=C(Nc1ccc2c(c1)OCO2)c1cnn2c(C(F)(F)F)cc(-c3ccco3)nc12 the results were Vaccinia Venus 2%, FMDV inh -14%, Lassa entry inh 1%, HCV inhibitor inconclusive and Marburg entry inh -18%.
`CCC(=O)N1CCCc2cc(S(=O)(=O)N3CCCc4ccccc43)ccc21` gave Vaccinia Venus inconclusive, FMDV inh inconclusive, Lassa entry inh -5%, HCV inhibitor 10µM*, Vaccinia mCherry -14% and Marburg entry inh -16%.
CC1CC(Nc2ccccc2)c2ccccc2N1C(=O)c1cccnc1 (configuration not stated) was read as Vaccinia Venus inconclusive, Lassa entry inh -29%, HCV inhibitor 5.6µM*, Vaccinia mCherry inconclusive and Marburg entry inh inconclusive.
For Cc1ccc(S(=O)(=O)OC[C@@H]2CN3[C@H](c4ccc(Br)cc4)[C@H](C)CC[C@H]3C(=O)O2)cc1 the results were Marburg entry inh -12%[14.2 µM].
Cc1ccc2c(c1)cc1c(=O)n(CC(=O)NC3CCCCC3)nc(C)n12 was read as Vaccinia Venus -6%, FMDV inh 1%, Vaccinia mCherry -20% and Marburg entry inh inconclusive.
For O=C(O)c1cccc(N/N=C/c2cccc3ccccc23)c1 the results were Vaccinia Venus -1%, FMDV inh 4µM*, Lassa entry inh inconclusive, HCV inhibitor 7%, Vaccinia mCherry -3% and Marburg entry inh 2µM*.
CCN1CCN(CCNC(=O)CCc2c(C)c3c(C)nn(-c4ccccc4)c3n(C)c2=O)CC1 was read as Vaccinia Venus inconclusive, FMDV inh -12%, Lassa entry inh inconclusive, HCV inhibitor 16µM*, Vaccinia mCherry -3% and Marburg entry inh inconclusive.
`Cc1cccc(C)c1NC(=O)c1ccc(OCc2c(C)noc2C)cc1` gave FMDV inh -7% and HCV inhibitor -8%.
For Cc1cc2nc(CCN(C(=S)NCC3CCCO3)C3CCCC3)[nH]c2cc1C (configuration not stated) the results were FMDV inh 0% and HCV inhibitor 11µM*.
For C=CCN=C1NC(c2cccc(C(F)(F)F)c2)C(C(=O)OC)=C(C)N1Cc1ccccc1 (configuration not stated) the results were Lassa entry inh inconclusive and Marburg entry inh -25%[14.2 µM].
Screening CC1(c2ccccc2)NC(=O)N(CC(=O)Nc2ccc(Cl)c(S(=O)(=O)N3CCCCC3)c2)C1=O (configuration not stated) returned Vaccinia Venus inconclusive, FMDV inh -13%, Lassa entry inh inconclusive, HCV inhibitor inconclusive, Vaccinia mCherry -15% and Marburg entry inh inconclusive.
Screening COc1cc(C2C3=C(Nc4ncnn42)c2ccccc2CC3)cc(OC)c1OC (configuration not stated) returned FMDV inh 8%, Lassa entry inh inconclusive, HCV inhibitor inconclusive and Marburg entry inh 0.73µM*!.
Cc1ccc(Cl)cc1NS(=O)(=O)c1ccc2c(c1)NC(=O)CCS2 was read as Vaccinia Venus -7%, FMDV inh 5%, Lassa entry inh 2%[46.1 µM] and Vaccinia mCherry -11%.
For COc1cccc2c1[C@@H]1CN(CCCCn3c(=O)[nH]c4c(sc5ncc(-c6ccccc6)nc54)c3=O)C[C@@H]1CO2 the results were Vaccinia Venus inconclusive, FMDV inh -21%, Lassa entry inh inconclusive, HCV inhibitor 3.5µM*, Vaccinia mCherry inconclusive and Marburg entry inh 7.9µM*.
`Cc1ccc(C(C)C)c(OCC(O)CN2CCc3ccccc3C2)c1` (configuration not stated) gave Vaccinia Venus inconclusive, FMDV inh inconclusive, Lassa entry inh inconclusive, HCV inhibitor inconclusive, Vaccinia mCherry 10µM* and Marburg entry inh inconclusive.
Screening c1ccc(N2CCN(c3ncnc4c3nc3n4CCCC3)CC2)cc1 returned Vaccinia Venus inconclusive, FMDV inh 14µM*, Lassa entry inh inconclusive and Vaccinia mCherry -29%.
COc1cc(SC)ccc1C(=O)Nc1cccc(C)n1 was read as Vaccinia Venus -18%, FMDV inh -27%, Lassa entry inh 8.9µM*, HCV inhibitor 13µM*, Vaccinia mCherry inactive and Marburg entry inh 10µM*.
`CCn1nc(-c2ccccc2)nc2c(=O)n(C)c(=O)nc1-2` gave Vaccinia Venus 2.2µM*, FMDV inh 1.8µM*, Lassa entry inh inconclusive, HCV inhibitor 2.8µM*, Vaccinia mCherry 2.5µM* and Marburg entry inh 0.89µM*.
For CC1CCc2c(sc3ncn(CC(=O)N=Nc4c(O)[nH]c5ccccc45)c(=O)c23)C1 (configuration not stated) the results were FMDV inh 0% and HCV inhibitor 19%.
Screening C[C@H](CCC(=O)OCc1cn(CC(=O)c2ccc(O)cc2)nn1)[C@H]1CC[C@H]2[C@@H]3CC[C@@H]4C[C@H](O)CC[C@]4(C)[C@@H]3C[C@H](O)[C@]12C returned Lassa entry inh 6%[46.1 µM].
CCOC(=O)C1=C(C)N=c2s/c(=C\c3ccc(O)c([N+](=O)[O-])c3)c(=O)n2C1c1ccccc1OC (configuration not stated) was read as Vaccinia Venus -7%, FMDV inh inconclusive, Lassa entry inh -6%[46.1 µM], HCV inhibitor 4%, Vaccinia mCherry -16% and Marburg entry inh -22%[46.1 µM].
For O=C(NCC1CCC2(CCN(Cc3cccc(-c4ccco4)c3)CC2)O1)c1ccccc1 (configuration not stated) the results were Vaccinia Venus 0%, FMDV inh -5% and Vaccinia mCherry -15%.
`C=CCn1c(SCC(=O)c2cccs2)nc2sc(C)cc2c1=O` gave Vaccinia Venus -22%, FMDV inh 32µM*, Lassa entry inh inconclusive, HCV inhibitor inconclusive, Vaccinia mCherry -29% and Marburg entry inh -27%[46.1 µM].
`COC(=O)[C@H](Cc1ccccc1)NC(=O)NCc1ccccc1` gave FMDV inh 11% and HCV inhibitor 18%.
Screening Cc1csc(NC(=O)c2cn3ccccc3n2)n1 returned Vaccinia Venus -6%, FMDV inh 14µM*, Lassa entry inh 4µM*, HCV inhibitor 4%, Vaccinia mCherry 0% and Marburg entry inh inconclusive.
CCOC(=O)/C(=C/c1c(C)n(C)c2ccc([N+](=O)[O-])cc12)C(C)=O was read as Vaccinia Venus -6%, FMDV inh 13µM*, Lassa entry inh -13%, HCV inhibitor inconclusive, Vaccinia mCherry inactive and Marburg entry inh inconclusive.
For CCOC(=O)C1CCCN(C(=O)c2ccc(S(=O)(=O)N3CCCC3)cc2)C1 (configuration not stated) the results were Vaccinia Venus -6%, FMDV inh -19%, Lassa entry inh 2%, HCV inhibitor inconclusive, Vaccinia mCherry -10% and Marburg entry inh -21%.
